Test results as given in PubChem BioAssay AID1159580 (chemical genetic matrix, 2015).
About 2,000 (36%) of roughly 5,500 compounds were called active. Another 18% or so got no clear call; they are omitted. Rule as the data show it: active = normalized growth mostly below about 0.91 (no sharp cut-off); inconclusive = no clear call, values can overlap the other calls; inactive = mostly above about 0.92. This is one part of the list.

Test: chemical genetic growth profiling, strain panel (AID 1159580);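 also: tested at 20 µM; growth read once vehicle control cultures reached saturation at 30 °C; 1 = growth at the plate median or of vehicle wells; lower values mean less growth of the strain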
Conditions: S. cerevisiae deletion strains, growth OD

Measured: normalized growth

CN(C)c1nc(=S)ss1
inactive: locus YBL105C, strain PKC1, stronger effect = lower value 0.91 | locus YDL101C, strain DUN1, stronger effect = lower value 0.937 | locus YFR003C, strain YPI1, stronger effect = lower value 0.905 | locus YFR028C, strain CDC14, stronger effect = lower value 0.894 | locus YJL128C, strain PBS2, stronger effect = lower value 0.876 | locus YPR106W, strain ISR1, stronger effect = lower value 0.934 | locus YPR111W, strain DBF20, stronger effect = lower value 0.913 | strain NNK1, stronger effect = lower value 0.921
active: locus YAR019C, strain CDC15, stronger effect = lower value 0.83 | locus YBR135W, strain CKS1, stronger effect = lower value 0.865 | locus YBR136W, strain MEC1, stronger effect = lower value 0.883 | locus YBR160W, strain CDC28, stronger effect = lower value 0.882 | locus YDL017W, strain CDC7, stronger effect = lower value 0.896 | locus YDL028C, strain MPS1, stronger effect = lower value 0.839 | locus YDL108W, strain KIN28, stronger effect = lower value 0.878 | locus YDL132W, strain cdc53, stronger effect = lower value 0.687 | locus YDL214C, strain PRR2, stronger effect = lower value 0.332 | locus YDR052C, strain DBF4, stronger effect = lower value 0.886 | locus YDR054C, strain cdc34, stronger effect = lower value 0.569 | locus YDR226W, strain ADK1, stronger effect = lower value 0.865 | locus YDR477W, strain SNF1, stronger effect = lower value 0.319 | locus YER123W, strain YCK3, stronger effect = lower value 0.186 | locus YER133W, strain GLC7, stronger effect = lower value 0.211 | locus YFL009W, strain cdc4, stronger effect = lower value 0.732 | locus YFL029C, strain CAK1, stronger effect = lower value 0.747 | locus YFR019W, strain FAB1, stronger effect = lower value 0.221 | locus YGR040W, strain KSS1, stronger effect = lower value 0.47 | locus YGR052W, strain FMP48, stronger effect = lower value 0.349 | locus YGR092W, strain DBF2, stronger effect = lower value 0.111 | locus YHR030C, strain SLT2, stronger effect = lower value 0.576 | locus YHR079C, strain IRE1, stronger effect = lower value 0.204 | locus YHR082C, strain KSP1, stronger effect = lower value 0.464 | locus YHR205W, strain SCH9, stronger effect = lower value 0.493 | locus YIL147C, strain SLN1, stronger effect = lower value 0.825 | locus YJL095W, strain BCK1, stronger effect = lower value 0.327 | locus YJL157C, strain FAR1, stronger effect = lower value 0.199 | locus YJR016C, strain ILV3, stronger effect = lower value 0.715 | locus YJR066W, strain TOR1 (second series), stronger effect = lower value 0.262 | locus YJR066W, strain TOR1, stronger effect = lower value 0.324 | locus YKL048C, strain ELM1, stronger effect = lower value 0.228 | locus YKL067W, strain YNK1, stronger effect = lower value 0.197 | locus YKL101W, strain HSL1, stronger effect = lower value 0.205 | locus YKL193C, strain SDS22, stronger effect = lower value 0.84 | locus YKL203C, strain TOR2, stronger effect = lower value 0.342 | locus YLR113W, strain HOG1, stronger effect = lower value 0.351 | locus YLR133W, strain CKI1, stronger effect = lower value 0.232 | locus YLR403W, strain SFP1, stronger effect = lower value 0.116 | locus YML070W, strain DAK1, stronger effect = lower value 0.199 | locus YMR001C, strain CDC5, stronger effect = lower value 0.87 | locus YMR205C, strain PFK2 (second series), stronger effect = lower value 0.229 | locus YMR277W, strain FCP1, stronger effect = lower value 0.827 | locus YNL006W, strain LST8, stronger effect = lower value 0.501 | locus YNL020C, strain ARK1, stronger effect = lower value 0.189 | locus YNL161W, strain CBK1, stronger effect = lower value 0.869 | locus YNL183C, strain NPR1, stronger effect = lower value 0.341 | locus YNL207W, strain RIO2, stronger effect = lower value 0.865 | locus YNL222W, strain SSU72, stronger effect = lower value 0.861 | locus YNL307C, strain MCK1 (second series), stronger effect = lower value 0.162 | locus YOL078W, strain AVO1, stronger effect = lower value 0.807 | locus YOL136C, strain PFK27, stronger effect = lower value 0.165 | locus YOR061W, strain CKA2, stronger effect = lower value 0.217 | locus YOR119C, strain RIO1, stronger effect = lower value 0.325 | locus YOR231W, strain MKK1, stronger effect = lower value 0.211 | locus YOR329C, strain SCD5, stronger effect = lower value 0.88 | locus YPL031C, strain PHO85, stronger effect = lower value 0.21 | locus YPL153C, strain RAD53, stronger effect = lower value 0.16 | locus YPL204W, strain HRR25, stronger effect = lower value 0.202 | locus YPL209C, strain IPL1, stronger effect = lower value 0.872 | locus YPL256C, strain CLN2, stronger effect = lower value 0.393 | locus YPR025C, strain CCL1, stronger effect = lower value 0.881 | strain TSCII, stronger effect = lower value 0.706
